# High-throughput results deposited in PubChem BioAssay by National Center for Advancing Translational Sciences (NCATS).
# ATXN2 expr inh: Primary qHTS for Inhibitors of ATXN expression | Potency, µM (top dose mostly 57 µM), inactives show top-dose activity change, negative = inhibition, hits mostly inhibitors | HEK-293 ATXN2-luciferase reporter, luminescence, 24 h | actives 0.72% (n = 360,000); further: on the % scale 0 is the no-effect control and ±100 the full control effect; nearly all actives have a fitted effect of over 55% in size
#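 ATXN2-luciferase reporter cells (luciferase flanked by upstream and downstream ATXN2 gene portions) were treated 24 h at 37 °C with compounds at up to 57 uM. SteadyGlo luminescence gave expression; GF-AFC fluorescence gave viability.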
# TGFb inhibitor: qHTS for Inhibitors of TGF-b; actives 1.2% (n = 410,000); Potency, µM (highest dose often 46.1 µM), inactives show top-dose activity, negative = inhibition, actives largely listed as inhibitors; HepG2 CAGA-GFP TGF-b/SMAD3 reporter, GFP fluorescence, 18 h; TGF-beta stimulated, 500 pg/mL final; further: on the % scale 0 is the no-effect control and ±100 the full control effect; nearly all actives have a fitted effect of over 65% in size
#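 Inhibition was scored as loss of TGF-beta-induced (500 pg/mL final, 18 hours, 37 degrees C) GFP in HEPG2 cells carrying a CAGA-GFP reporter, in DMEM with 1% FBS. Well GFP was summed per cell; Activity was normalised to unstimulated and stimulated DMSO wells, then concentration-response fitting.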
# HepG2 viability: qHTS for Inhibitors of TGF-b: Cytotox Counterscreen. HepG2 CAGA-GFP viability, ATP luminescence, 18 h. Potency, µM (highest dose often 46.1 µM), for inactives: top-dose activity change, negative = cytotoxicity, actives largely listed as cytotoxic. actives 0.76% (n = 410,000). AID 588856, 2011
#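 HepG2 CAGA-GFP cells (1000/well, DMEM with 1% FBS) received compound, then TGF-beta at 500 pg/mL final, and were incubated 18 hours at 37 degrees C. Viability was read by CellTiter-Glo luminescence. Media-only wells were set as complete cell-killing and DMSO as no toxicity.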
# A549 tox-1: Nrf2 qHTS screen for inhibitors: counterscreen for cytotoxicity | Potency, µM (doses to about 46 µM), without a hit: top-dose activity change, negative = cytotoxicity, hits mostly inhibitors | A549 ARE-Fluc cells, CellTiter-Fluor viability, 18-24 h | actives 0.16% (n = 390,000); further: on the % scale 0 is the no-effect control and ±100 the full control effect
#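 Cytotoxicity counterscreen: CellTiter-Fluor fluorescence was measured in A549 ARE_Fluc cells after 18-24 h of compound exposure in a concentration series. The subsequent BugLite luminescent read reports ARE-luciferase activity.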
# Nrf2 block: Nrf2 qHTS screen for inhibitors; A549 ARE-Fluc reporter, luciferase luminescence, 18-24 h; Potency, µM (highest dose often 46 µM), inactives show top-dose activity change, negative = inhibition, hits mostly inhibitors; actives 2.1% (n = 360,000); further: on the % scale 0 is the no-effect control and ±100 the full control effect; nearly all actives have a fitted effect of over 60% in size
#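 A549 ARE_Fluc cells (5000/well, 5% FBS OPTI-MEM) pre-incubated 2 h, then treated with compounds 18-24 h at 37C/5% CO2 in concentration-response. CellTiter-Fluor viability read first; BugLite luciferase luminescence after 15 min at room temperature gives Nrf2 activity.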
# S2 tox: Viability Counterscreen for Primary qHTS for Inhibitors of ATXN expression | S2 cells (HEK-293 line with an ATXN2-luciferase reporter) viability, CellTiter-Fluor protease fluorescence, 24 h | Potency, µM (doses to about 56.7 µM), actives largely listed as cytotoxic | actives 0.49% (n = 400,000); further: nearly all actives have a fitted effect of over 40% in size
# FLuc counter 3: Nrf2 qHTS screen for inhibitors: Purified Fluc Biochemical Counterscreen for Hit Validation | shares compounds with Nrf2 block | purified firefly luciferase, luminescence inhibition | Potency, µM (highest dose often 57.5 µM), inactives show top-dose activity change, negative = inhibition, most hits filed as inhibitors | actives 4% (n = 1,400); further: on the % scale 0 is the no-effect control and ±100 the full control effect; nearly all actives have a fitted effect of over 65% in size
# Target sequence (P08659 whole entry, looked up): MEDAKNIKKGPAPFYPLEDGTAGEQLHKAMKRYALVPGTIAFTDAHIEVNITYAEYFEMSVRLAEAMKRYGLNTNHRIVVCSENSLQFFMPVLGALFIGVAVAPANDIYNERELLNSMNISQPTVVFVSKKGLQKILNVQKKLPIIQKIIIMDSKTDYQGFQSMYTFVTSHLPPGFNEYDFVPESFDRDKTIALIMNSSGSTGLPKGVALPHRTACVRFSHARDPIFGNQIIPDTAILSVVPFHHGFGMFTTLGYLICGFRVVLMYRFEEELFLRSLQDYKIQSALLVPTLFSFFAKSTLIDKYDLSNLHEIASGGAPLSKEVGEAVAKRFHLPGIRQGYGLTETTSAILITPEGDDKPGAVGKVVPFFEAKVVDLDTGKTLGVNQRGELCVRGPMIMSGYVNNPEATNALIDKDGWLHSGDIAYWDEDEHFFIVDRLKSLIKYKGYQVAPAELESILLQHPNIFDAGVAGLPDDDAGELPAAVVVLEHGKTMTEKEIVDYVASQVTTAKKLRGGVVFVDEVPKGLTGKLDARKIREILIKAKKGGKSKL
# A549 tox-2: Nrf2 qHTS screen for inhibitors: A549 ARE-Fluc Cytotoxicity Counterscreen for Hit Validation; AID 720523, 2013; actives 2% (n = 1,400); shares compounds with Nrf2 block; A549 ARE-Fluc cells, cytotoxicity counterscreen; Potency, µM (series often up to 46.1 µM), for inactives: top-dose activity change, negative = cytotoxicity, actives largely listed as inhibitors;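 further: cells exposed to compounds for 18 to 24 hours; on the % scale 0 is the no-effect control and ±100 the full control effect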
# Nrf2 ARE inh: Nrf2 qHTS screen for inhibitors: Nrf2 A549 ARE-Fluc Confirmation Assay for Hit Validation. shares compounds with Nrf2 block. A549 ARE-firefly luciferase reporter, luminescence. Potency, µM (series often up to 46.1 µM), for inactives: at the top dose activity change, negative = inhibition, actives largely listed as inhibitors. actives 74% (n = 1,400); further: on the % scale 0 is the no-effect control and ±100 the full control effect; nearly all actives have a fitted effect of over 65% in size
# * = called active by the depositor; i = inactive; ? = inconclusive; nt = no result shown; ! = a repeat was not active; [ ] = remark or other dose. Shown are actives, neighbours in structure and some others; about 3.8% of the full set was active somewhere. The call rests on the fitted dose curve; in most records, active means well fitted curve in the direction sought with a large enough effect; inconclusive means small, poorly fitted or top-dose-only effect, or another doubt; inactive means no such curve, though single readings can be large; an effect the other way counts as inactive or inconclusive. Potency means the concentration at half of the fitted maximal effect.
SMILES,ATXN2 expr inh,TGFb inhibitor,HepG2 viability,A549 tox-1,Nrf2 block,S2 tox,FLuc counter 3,A549 tox-2,Nrf2 ARE inh
CC(C)CNc1nc(N)c([N+](=O)[O-])c(N2CCCCCC2)n1,-12%,?,-142%,-2%,9.2µM*,i,-2%,1%,8.2µM*
COc1ccc(-c2csc(NC(=O)c3ccc(S(=O)(=O)N4CCc5ccccc5C4)cc3)n2)cc1,-4%,6%,9%,-11%,5.2µM*,i,4%,0%,-27%
CCn1c(CC2C(=O)N(C)c3ccc(Br)cc32)nc2ccccc2c1=O (stereo not given),nt,?,-9%,10%,11%,nt,nt,nt,nt
CC(C)Oc1cccc(C(=O)C2CCCN(Cc3cnc(N4CCOCC4)s3)C2)c1 (stereo not given),?,-26%,-15%,-18%,9.2µM*,i,2%,-10%,nt
O=S(=O)(c1ccc(Cl)cc1)N1CCN(C(=S)Nc2ccccc2F)CC1,-16%,-26%,-5%,8%,6%,i,nt,nt,nt
Cc1ccc(N(CC2=NCCN2)c2cccc(O)c2)cc1,5%,11%,8%,?,7.3µM*!,i,-1%,-7%,10µM*
Clc1ccccc1OCCn1cnc2ccccc21,23%,-3%,3%,7%,?,i,nt,nt,nt
COc1cccc(C2C=C(c3ccccc3)Nc3c(C(=O)Nc4ccccc4)cnn32)c1OC (stereo not given),nt,0%,-14%,-11%,2.3µM*,nt,2%,-13%,?
CCCNc1nc2c(c(=O)n(C)c(=O)n2C)n1CCC(C)C,-1%,-18%,-2%,-20%,9.2µM*,i,2%,-5%,?
CN(CC(=O)NCC1CCCCC1)CC(=O)Nc1ccccc1Br,-5%,-1%,-2%,0%,-2%,i,nt,nt,nt
COc1ccc(N(CC(=O)N2CCN(c3cccc(C)c3C)CC2)S(=O)(=O)c2c(C)noc2C)cc1,-10%,-12%,-8%,1%,?,?,nt,nt,nt
Cc1c(C(=O)N2CCN(Cc3ccc4c(c3)OCO4)CC2)sc2ncnc(N3CCN(c4ccccc4)CC3)c12,nt,?,-3%,1%,1.2µM*,i,-3%,-22%,7.3µM*
CC1CCCN(S(=O)(=O)c2ccc(C(=O)Nc3nnc(C4CC4)o3)cc2)C1 (stereo not given),-35%,-10%,-20%,?,5.8µM*,i,-1%,?,9.2µM*
O=C(CSc1c2c(nc3ccc(Cl)cc13)CCCC2)N1CCN(c2cccc(Cl)c2)CC1,nt,-55%,-50%,-27%,9.2µM*,nt,2%,?,?
Cc1noc(C)c1CSCC(=O)Nc1nc(-c2ccc(F)c(F)c2)cs1,22µM*,?,-20%,?,9.2µM*,?,-13%,-18%,13µM*
Nc1ccc(/C=C/c2cccc3cccnc23)cc1,nt,11%,-2%,nt,nt,nt,nt,nt,nt
Cc1cc(C(=O)COC(=O)c2ccc(F)cc2F)c(C)n1C1CC1,49%,0%,4%,-1%,21%,i,nt,nt,nt
COc1cc(OC)cc(-c2cc3nc(C)c(CCC(=O)NCc4ccccc4)c(C)n3n2)c1,8.9µM*,-26%,8%,2%,7.3µM*,?,-18%,3%,7.3µM*
Cc1ccc(C(=O)NCc2cccc(C(F)(F)F)c2)cc1S(=O)(=O)N1CCCCC1,0%,11%,8%,-14%,3.7µM*,i,-2%,-2%,?
Cc1cc(Cl)c(S(=O)(=O)N2CCCC2)cc1OCC(=O)NC1CCCCC1,-16%,?,-13%,nt,7.3µM*,i,0%,-18%,nt
Nc1nc2ccccc2cc1-c1cccs1,52%,-17%,5%,0%,?,i,nt,nt,nt
COc1cccc(C2c3c(ncn(-c4ccncc4)c3=N)Oc3ccc4ccccc4c32)c1 (stereo not given),nt,nt,nt,-8%,16%,nt,nt,nt,nt
COC(=O)c1ccccc1NC(=O)COC(=O)CO/N=C(\C)c1ccc2c(c1)OCO2,-11%,13%,0%,7%,5%,i,nt,nt,nt
NC(Cc1ccc(Cl)cc1)c1csc(Nc2cc(Oc3ccccc3)ncn2)n1 (stereo not given),-21%,?,-114%,nt,nt,nt,nt,nt,nt
Cn1c(-c2ccc(S(=O)(=O)N3CCCC3)cc2)csc1=Nc1ccc(Cl)c(Cl)c1,nt,?,-32%,-5%,3.3µM*,nt,?,-13%,6.5µM*
SMILES,ATXN2 expr inh,TGFb inhibitor,HepG2 viability,A549 tox-1,Nrf2 block,S2 tox,FLuc counter 3,A549 tox-2,Nrf2 ARE inh
Cn1c(=O)oc2cc(S(=O)(=O)NC(CC(=O)O)c3cccc(Br)c3)ccc21 (stereo not given),nt,-23%,-8%,-4%,24%,nt,nt,nt,nt
O=C(Cn1[nH]c(=O)c2ccccc2c1=O)OCC(=O)c1ccc(Br)cc1,-9%,-2%,-7%,7%,-10%,i,nt,nt,nt
COc1cccc(Cn2c(NCc3ccco3)nc3c2c(=O)n(C)c(=O)n3C)c1,-39%,0%,-35%,?,8.2µM*,i,-1%,-9%,6.5µM*
O=C(NC1CCCC1)c1cc(COc2ccc3ncccc3c2)on1,-26%,-22%,-14%,-9%,6.5µM*,i,-17%,4%,3.7µM*
COc1ccc(C(=O)C2CCCN(Cc3cnc(N4CCOCC4)s3)C2)c(OC)c1 (stereo not given),-30%,?,-28%,?,9.2µM*,i,2%,-8%,-12%
COc1ccc(C)cc1NC(=O)CCCN1C(=O)CN(C)C1=O,nt,-1%,-2%,1%,6%,i,nt,nt,nt
O=C(c1cc(COc2ccc3ncccc3c2)on1)N1CCCCCC1,-5%[11.3 µM],-25%,-19%,-19%,3.7µM*,i,?,0%,6.5µM*
